For some assays here: Measured potencies and affinities stand elsewhere.
How the values were obtained:
Design in all cases: scale not given: direction of the effect not stated beside the values
[1] = molecular target: Protein translocase subunit SecA (Escherichia coli (strain K12)) (UniProt P10408); assay: Assay to Identify E. coli SecA ATPase Inhibitors; type: functional; conditions: 30 µM
[2] = molecular target: T1, Ubiquitin-activating enzyme e1, putative (Leishmania donovani (strain BPK282A1)) (UniProt E9BSI1); assay: Leishmania donovani Ubiquitin Activating Enzyme (LdE1); type: functional; conditions: 30 µM
T1 sequence (whole entry): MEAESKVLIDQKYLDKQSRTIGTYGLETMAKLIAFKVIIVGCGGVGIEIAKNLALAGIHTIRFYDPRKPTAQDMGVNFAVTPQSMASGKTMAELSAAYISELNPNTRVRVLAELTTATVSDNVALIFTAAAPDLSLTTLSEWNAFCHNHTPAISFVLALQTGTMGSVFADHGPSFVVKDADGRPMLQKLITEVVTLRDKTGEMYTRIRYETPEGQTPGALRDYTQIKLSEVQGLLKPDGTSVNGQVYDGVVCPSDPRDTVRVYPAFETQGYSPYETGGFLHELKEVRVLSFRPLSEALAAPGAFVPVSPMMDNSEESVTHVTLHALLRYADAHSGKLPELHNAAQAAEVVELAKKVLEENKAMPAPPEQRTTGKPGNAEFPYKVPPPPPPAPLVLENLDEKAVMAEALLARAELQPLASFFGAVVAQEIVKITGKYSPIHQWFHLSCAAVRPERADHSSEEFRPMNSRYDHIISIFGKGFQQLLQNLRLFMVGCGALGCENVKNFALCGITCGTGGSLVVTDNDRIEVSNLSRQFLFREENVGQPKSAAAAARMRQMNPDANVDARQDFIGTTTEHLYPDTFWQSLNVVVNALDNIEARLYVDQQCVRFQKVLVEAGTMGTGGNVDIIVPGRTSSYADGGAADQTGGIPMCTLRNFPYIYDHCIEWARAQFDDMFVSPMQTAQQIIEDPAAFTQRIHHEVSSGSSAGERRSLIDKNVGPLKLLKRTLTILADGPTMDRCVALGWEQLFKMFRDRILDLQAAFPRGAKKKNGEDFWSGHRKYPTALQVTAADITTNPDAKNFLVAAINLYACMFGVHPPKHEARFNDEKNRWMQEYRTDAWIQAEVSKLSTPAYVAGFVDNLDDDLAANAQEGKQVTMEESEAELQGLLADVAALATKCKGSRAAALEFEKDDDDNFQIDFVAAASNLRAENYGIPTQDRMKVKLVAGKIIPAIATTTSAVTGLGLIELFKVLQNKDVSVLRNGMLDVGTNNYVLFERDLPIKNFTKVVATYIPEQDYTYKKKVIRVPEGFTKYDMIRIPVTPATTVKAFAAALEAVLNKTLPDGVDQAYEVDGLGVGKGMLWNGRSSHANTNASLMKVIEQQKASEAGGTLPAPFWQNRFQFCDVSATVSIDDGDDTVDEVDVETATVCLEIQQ

[3] = molecular target: AMP-activated protein kinase, AMPK (Homo sapiens) (UniProt P54646+O43741+P54619+Q9UGJ0+Q9Y478+Q13131+Q9UGI9); assay: AMP-dependent Kinase enzyme assay. An in vitro enzyme assay that detects ADP turnover that is directly proportional to AMPK activity. This uses naive AMPK that is activated during the assay with MK-8722; type: functional; conditions: 30 µM
[4] = molecular target: Sialic acid-binding Ig-like lectin 9 (Homo sapiens) (UniProt Q9Y336); assay: Hs-Siglec9 ALPHAscreen SOP 20170721; conditions: 10 µM
Sequence of Sialic acid-binding Ig-like lectin 9 (Homo sapiens) (Q9Y336 whole entry): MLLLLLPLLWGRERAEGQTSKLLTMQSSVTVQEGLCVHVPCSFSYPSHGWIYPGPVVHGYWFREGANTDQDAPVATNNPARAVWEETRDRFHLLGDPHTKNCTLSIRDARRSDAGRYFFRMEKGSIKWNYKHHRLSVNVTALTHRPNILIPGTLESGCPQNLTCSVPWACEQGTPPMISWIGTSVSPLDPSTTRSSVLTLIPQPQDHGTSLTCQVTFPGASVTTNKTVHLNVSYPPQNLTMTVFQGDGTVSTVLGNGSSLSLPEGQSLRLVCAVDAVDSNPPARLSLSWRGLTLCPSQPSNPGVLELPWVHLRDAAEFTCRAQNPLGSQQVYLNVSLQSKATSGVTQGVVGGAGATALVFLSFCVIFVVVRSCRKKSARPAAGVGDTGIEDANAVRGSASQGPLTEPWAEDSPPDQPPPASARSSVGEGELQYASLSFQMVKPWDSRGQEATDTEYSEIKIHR

[5] = system: Trypanosoma cruzi; assay: Trypanosoma cruzi phosphomannomutase and mannose-1-phosphate guanylyltransferase assay; type: functional; conditions: 10 µM
[6] = molecular target: T2, Arginase-2, mitochondrial (Homo sapiens) (UniProt P78540); assay: in vitro enzyme assay to detect the production of urea directly proportional to the activity of Arginase II; type: functional; conditions: 33.3 µM; also: in the data most compounds retested in dose-response had high values
T2 sequence (whole entry): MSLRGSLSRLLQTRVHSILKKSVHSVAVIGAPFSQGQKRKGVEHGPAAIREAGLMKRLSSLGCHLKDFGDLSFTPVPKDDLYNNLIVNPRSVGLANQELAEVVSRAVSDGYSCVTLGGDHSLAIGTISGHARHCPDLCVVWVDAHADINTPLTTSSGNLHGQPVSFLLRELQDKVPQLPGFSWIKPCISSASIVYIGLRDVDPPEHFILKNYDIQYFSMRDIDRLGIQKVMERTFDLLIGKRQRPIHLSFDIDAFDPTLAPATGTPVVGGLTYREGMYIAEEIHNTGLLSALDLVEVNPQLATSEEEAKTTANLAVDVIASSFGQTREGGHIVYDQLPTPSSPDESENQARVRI

[7] = molecular target: T3, Proteasome subunit beta (Trypanosoma cruzi) (UniProt O96673); assay: Trypanosoma cruzi proteasome chymotrypsin-like activity (TcProtChymo) assay.; also: in the data most compounds retested in dose-response had high values; type: functional; conditions: 9.37 µM
T3 sequence (whole entry): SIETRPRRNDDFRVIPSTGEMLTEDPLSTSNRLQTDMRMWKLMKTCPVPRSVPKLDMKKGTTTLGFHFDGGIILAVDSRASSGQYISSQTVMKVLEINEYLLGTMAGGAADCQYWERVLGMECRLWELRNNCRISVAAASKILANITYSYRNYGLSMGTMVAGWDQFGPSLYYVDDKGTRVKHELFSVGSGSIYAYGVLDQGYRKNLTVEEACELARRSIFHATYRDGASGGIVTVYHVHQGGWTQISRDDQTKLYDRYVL

[8] = species on record: Homo sapiens; assay: To identify inhibition of the IFN signalling (Jak-Stat) pathway via expression of an eGFP reporter gene under the control of an IFN-stimulated response element (ISRE) containing MxA promoter.; type: functional; conditions: 30 µM
[9] = molecular target: T4, Tyrosyl-tRNA synthetase, putative (Trypanosoma cruzi (strain CL Brener)) (UniProt Q4DSP6); assay: Trypanosoma cruzi tyrosyl tRNA synthetase (TcYRS) _High Tyrosine SOP; type: functional; conditions: 30 µM; also: in the data most compounds retested in dose-response had high values
T4 sequence (whole entry): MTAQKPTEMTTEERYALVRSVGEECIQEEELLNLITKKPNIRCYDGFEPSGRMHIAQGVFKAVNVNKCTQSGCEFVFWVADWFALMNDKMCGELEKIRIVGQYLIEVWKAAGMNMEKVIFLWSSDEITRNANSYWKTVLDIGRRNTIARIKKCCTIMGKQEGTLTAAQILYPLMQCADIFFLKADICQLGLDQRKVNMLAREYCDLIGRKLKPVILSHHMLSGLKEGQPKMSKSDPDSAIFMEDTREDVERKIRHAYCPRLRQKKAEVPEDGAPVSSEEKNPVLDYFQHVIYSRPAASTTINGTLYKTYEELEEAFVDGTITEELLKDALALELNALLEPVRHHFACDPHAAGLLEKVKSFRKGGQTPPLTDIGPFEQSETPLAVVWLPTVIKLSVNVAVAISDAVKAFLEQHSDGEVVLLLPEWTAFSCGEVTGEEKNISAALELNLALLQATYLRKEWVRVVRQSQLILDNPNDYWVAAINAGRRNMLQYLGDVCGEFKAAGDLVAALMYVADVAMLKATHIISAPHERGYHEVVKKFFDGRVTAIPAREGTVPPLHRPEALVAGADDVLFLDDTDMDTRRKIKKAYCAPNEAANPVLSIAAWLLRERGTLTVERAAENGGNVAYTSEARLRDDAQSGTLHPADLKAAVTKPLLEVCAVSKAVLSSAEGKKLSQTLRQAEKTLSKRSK

[10] = molecular target: T4, Tyrosyl-tRNA synthetase, putative (Trypanosoma cruzi (strain CL Brener)); assay: Trypanosoma cruzi tyrosyl tRNA synthetase (TcYRS) SOP; type: functional; conditions: 30 µM
[11] = molecular target: Chromo domain-containing protein 1 (Saccharomyces cerevisiae (strain ATCC 204508 / S288c) (Baker's yeast)) (UniProt P32657); assay: ScCHD-1 Enzyme Inhibition Assay; type: functional; conditions: 30 µM; also: in the data most compounds retested in dose-response had high values
Sequence of Chromo domain-containing protein 1 (Saccharomyces cerevisiae (strain ATCC 204508 / S288c) (Baker's yeast)) (P32657 whole entry, the tested form may be a part): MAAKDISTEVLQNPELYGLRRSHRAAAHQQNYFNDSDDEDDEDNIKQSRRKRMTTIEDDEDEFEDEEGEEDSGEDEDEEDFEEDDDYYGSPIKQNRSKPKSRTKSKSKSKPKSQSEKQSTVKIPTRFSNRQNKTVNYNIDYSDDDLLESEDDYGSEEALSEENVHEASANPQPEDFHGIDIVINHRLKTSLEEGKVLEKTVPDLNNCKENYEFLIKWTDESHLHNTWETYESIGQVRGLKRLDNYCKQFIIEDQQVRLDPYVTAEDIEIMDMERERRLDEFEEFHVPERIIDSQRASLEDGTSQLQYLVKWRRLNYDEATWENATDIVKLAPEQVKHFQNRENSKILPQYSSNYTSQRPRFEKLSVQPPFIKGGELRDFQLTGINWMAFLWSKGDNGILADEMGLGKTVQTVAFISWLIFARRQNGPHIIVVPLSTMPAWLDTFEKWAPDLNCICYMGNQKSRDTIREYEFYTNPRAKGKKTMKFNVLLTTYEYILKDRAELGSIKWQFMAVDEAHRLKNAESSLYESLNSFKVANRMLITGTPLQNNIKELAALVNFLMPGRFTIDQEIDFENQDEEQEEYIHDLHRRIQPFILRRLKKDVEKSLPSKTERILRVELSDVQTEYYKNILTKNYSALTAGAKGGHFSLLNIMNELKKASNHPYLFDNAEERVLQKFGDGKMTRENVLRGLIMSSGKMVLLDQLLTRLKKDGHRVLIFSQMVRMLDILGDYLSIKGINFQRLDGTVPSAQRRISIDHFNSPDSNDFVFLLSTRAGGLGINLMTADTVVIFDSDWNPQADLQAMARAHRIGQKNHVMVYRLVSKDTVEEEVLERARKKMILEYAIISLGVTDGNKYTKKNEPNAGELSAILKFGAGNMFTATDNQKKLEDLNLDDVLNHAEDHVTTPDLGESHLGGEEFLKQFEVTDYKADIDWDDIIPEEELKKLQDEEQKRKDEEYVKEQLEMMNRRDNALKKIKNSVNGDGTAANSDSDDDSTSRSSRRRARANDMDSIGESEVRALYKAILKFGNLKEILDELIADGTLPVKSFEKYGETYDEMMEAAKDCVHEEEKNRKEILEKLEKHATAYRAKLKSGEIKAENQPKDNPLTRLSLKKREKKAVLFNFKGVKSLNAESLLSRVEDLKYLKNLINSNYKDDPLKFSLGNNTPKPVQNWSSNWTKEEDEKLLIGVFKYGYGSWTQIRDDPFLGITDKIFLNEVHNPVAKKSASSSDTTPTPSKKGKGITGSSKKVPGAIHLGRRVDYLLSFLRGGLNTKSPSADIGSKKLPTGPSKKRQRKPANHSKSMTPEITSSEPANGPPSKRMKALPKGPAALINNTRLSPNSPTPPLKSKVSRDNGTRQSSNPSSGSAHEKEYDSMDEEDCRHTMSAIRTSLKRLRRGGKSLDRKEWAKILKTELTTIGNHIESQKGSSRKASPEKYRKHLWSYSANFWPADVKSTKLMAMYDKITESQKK

Sequence of Protein translocase subunit SecA (Escherichia coli (strain K12)) (P10408 whole entry): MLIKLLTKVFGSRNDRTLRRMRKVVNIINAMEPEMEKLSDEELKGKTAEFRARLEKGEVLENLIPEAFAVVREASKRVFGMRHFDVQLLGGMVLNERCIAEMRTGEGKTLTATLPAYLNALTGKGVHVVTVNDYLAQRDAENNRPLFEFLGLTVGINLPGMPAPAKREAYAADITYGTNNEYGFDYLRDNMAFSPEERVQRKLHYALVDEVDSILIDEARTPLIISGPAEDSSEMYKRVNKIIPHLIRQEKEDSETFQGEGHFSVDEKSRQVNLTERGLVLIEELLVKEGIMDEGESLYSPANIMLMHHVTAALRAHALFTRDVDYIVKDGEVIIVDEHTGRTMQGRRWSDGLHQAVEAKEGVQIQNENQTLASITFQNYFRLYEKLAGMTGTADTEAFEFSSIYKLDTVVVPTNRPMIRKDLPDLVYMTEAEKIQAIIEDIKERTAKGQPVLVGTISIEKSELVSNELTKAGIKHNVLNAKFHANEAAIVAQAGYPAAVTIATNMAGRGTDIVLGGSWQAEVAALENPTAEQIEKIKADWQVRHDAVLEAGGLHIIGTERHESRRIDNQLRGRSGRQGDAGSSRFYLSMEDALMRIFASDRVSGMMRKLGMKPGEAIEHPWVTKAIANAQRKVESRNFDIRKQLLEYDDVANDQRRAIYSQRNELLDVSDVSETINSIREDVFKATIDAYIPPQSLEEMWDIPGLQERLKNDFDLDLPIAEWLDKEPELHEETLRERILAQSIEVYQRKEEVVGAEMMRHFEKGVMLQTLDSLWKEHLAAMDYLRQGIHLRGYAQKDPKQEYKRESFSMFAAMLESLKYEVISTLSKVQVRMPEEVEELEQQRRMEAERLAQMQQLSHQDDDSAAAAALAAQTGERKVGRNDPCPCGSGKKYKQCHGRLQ

Compound | Percent Effect [1] [%] | Percent Effect [2] [%] | Percent Effect [3] [%] | Percent Effect [4] [%] | Percent Effect [5] [%] | Percent Effect [6] [%] | Percent Effect [7] [%] | Percent Effect [8] [%] | Percent Effect [9] [%] | Percent Effect [10] [%] | Percent Effect [11] [%]
Cc1ncsc1CN1C[C@@H]2COC[C@]2(C(=O)NCC2CC2)C1 | -0.435 | 0 | 8.5 | 2.51 | -4.33 | 5.83 | -1.15 | 25.1 | 2.13 | 1.28 | 10.8
CCOCC1CN(C(=O)C2=CCCC2)Cc2cnn(CC)c21 (stereo unspecified) | -2.5 | 16.2 | -0.303 | 0.664 | 3.62 | 3.5 | 19.9 | 9.89 | 3.24 | 12.8 | -2.18
CNc1oc(-c2cc(S(=O)(=O)N3CCCCCC3)c(C)o2)nc1C#N | -5.54 | -9.33 | 2.78 | 2.42 | 5.5 | -3.35 | 11.3 | 8.06 | 1.06 | 10.3 | -7.07
Cc1nn2c(N3CCC(O)C3)cc(-c3ccccc3)nc2c1C (stereo unspecified) | -2.08 | 16.4 | -7.6 | 7.31 | 2.58 | -1.6 | 12.6 | -0.188 | 7.29 | -82.7 | -3.57
O=C(NCCNc1ncccn1)N1CCN(Cc2cccnc2)CC1 | -10.3 | 13.5 | -7.65 | 22.9 | 10.5 | -16 | 6.13 | 2.94 | 7.39 | 23.5 | -14.1
CNc1nc(C(=O)N2CCCC(c3nccn3CC3CCC3)C2)cs1 (stereo unspecified) | -5.42 | 8.22 | -0.395 | -0.171 | 1.96 | 0.455 | 7.81 | 0.132 | 6.45 | -22.5 | -6.79
O=C(Cc1ccccn1)N1CCN(CC2CC2)c2ncccc2C1 | -4.53 | 10.7 | 3.91 | 0.314 | 0.591 | -0.699 | 4.85 | 9.79 | 6.38 | 16.7 | -7.07
Cc1nc(CN2CCC3(CCN(c4ncc(F)cn4)C3)C2=O)cs1 (stereo unspecified) | 1.42 | 15.6 | 4.16 | -14.7 | -3.25 | 9.68 | 21.4 | 6.2 | 6.35 | 11.5 | -9.48
Cc1nccn1CCCC(=O)N1CCC(Nc2cccnn2)CC1 | -3.42 | 5.41 | -7.19 | 11.7 | 4.43 | -1.6 | 3.06 | 1.39 | 2.46 | 16.1 | -8.26
Cc1cc(C)n(CC2CCCN2C(=O)CCCc2ccccn2)n1 (stereo unspecified) | -6.25 | 2.63 | 5.48 | 0.753 | -3.76 | 2.68 | 10.9 | 16.9 | 1.47 | 4.88 | -3.06
COc1ccc(OCC(=O)NS(=O)(=O)c2cc(F)ccc2F)cc1 | -8 | 0 | 5.69 | -4.95 | -3.28 | -3.33 | 5.34 | 22.6 | -3.7 | -4.88 | -2.11
COc1ccc(CN2CCCC3(CCN(c4ccsc4)C3=O)C2)cc1 (stereo unspecified) | -1.81 | 0 | 5.65 | 2.16 | -5.32 | 3.96 | 6.78 | 21.2 | 2.13 | 3.85 | -0.303
O=C1NC(c2ccccc2)=N[C@@]12CC[C@@H]1CN(Cc3ccccc3)C[C@@H]12 | -1.1 | 10.7 | -2.75 | 0.12 | 2.12 | -43.5 | 7.18 | 3.72 | 10.4 | 27.5 | -8.07
CS(=O)(=O)N1CCC(C(=O)NC(Cc2ccsc2)c2nccs2)CC1 (stereo unspecified) | -5.37 | 9.46 | 6.1 | -1.37 | -3.36 | -1.16 | 2.65 | 12.9 | 0 | 11.7 | 2.8
COCCn1nc(C(=O)N2CCCC2c2cccc(F)c2)ccc1=O (stereo unspecified) | -0.858 | 5.41 | -0.552 | 11.3 | 2.9 | 10 | 8.1 | -4.91 | -0.529 | -2.44 | -0.976
CSCCCN1CCn2nc(CNC(C)=O)cc2C1 | -4.2 | 0 | 6.86 | 4.06 | -7.05 | -0.455 | 8.16 | 27.3 | -1.07 | -2.5 | -4.5

Reference: ChEMBL document CHEMBL3988442, “University of Dundee, Small-Polar-MMV Screening Library” (2021)
